Data: PubChem BioAssay
Active and inactive are the calls of the source. Unless noted, no rule for the calls is given here.

What was measured:
[1] = system: XIP peptide (Xip251-270) binding; assay: small-molecule binders of XIP peptide, primary screen, biochemical, small-molecule microarray, fluorescence 635/667 nm, 0.1 µg/mL protein (AID 1182); settings: fluorescent protein binding, 635 nm, higher = more signal, called active from +8 up or from −8 down
[2] = system: XIP peptide (Xip251-270); assay: small-molecule binders of XIP peptide, primary screen, biochemical, small-molecule microarray, fluorescence 635/667 nm, 0.5 µg/mL protein (AID 1183); settings: small-molecule microarray binding, fluorescence 635 nm; higher = more signal
[3] = Plasmodium falciparum growth inhibition, primary screen, strain 3D7, DAPI fluorescence, 100 nL (AID 1184);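 also: parasites grown inside human red blood cells in medium with human serum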; settings: P. falciparum 3D7 growth, 3 d, higher = more signal
[4] = target: Homeobox protein Hox-A13 (Mus musculus) (UniProt Q62424); assay: inhibitors of HoxA13-DNA binding, primary screen, biochemical, fluorescence polarization, labeled oligonucleotide (AID 1185); settings: 15 min, higher = more signal, called active from +8 up or from −8 down
Sequence of Homeobox protein Hox-A13 (Mus musculus) (Q62424 whole entry, looked up): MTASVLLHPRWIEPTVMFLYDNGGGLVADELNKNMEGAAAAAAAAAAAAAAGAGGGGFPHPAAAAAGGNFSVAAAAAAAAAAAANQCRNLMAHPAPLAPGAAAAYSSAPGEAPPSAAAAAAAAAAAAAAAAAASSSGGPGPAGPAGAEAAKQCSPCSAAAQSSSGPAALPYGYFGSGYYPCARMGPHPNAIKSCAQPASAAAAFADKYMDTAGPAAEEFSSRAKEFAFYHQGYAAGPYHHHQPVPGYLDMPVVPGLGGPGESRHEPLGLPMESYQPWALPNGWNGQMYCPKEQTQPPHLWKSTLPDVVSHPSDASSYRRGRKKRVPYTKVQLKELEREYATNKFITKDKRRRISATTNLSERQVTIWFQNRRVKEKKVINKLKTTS

[5] = inhibitors of hydroxyurea-induced Chk1 phosphorylation, primary screen, imaging, HeLa, phospho-Chk1 antibody, percent positive cells (AID 1186); settings: hydroxyurea-induced phospho-Chk1 immunofluorescence imaging, higher = more signal
[6] = inhibitors of hydroxyurea-induced Chk1 phosphorylation, primary screen, imaging, HeLa, phospho-Chk1 nuclear intensity (AID 1187); settings: hydroxyurea-induced phospho-Chk1 immunofluorescence imaging, higher = more signal

| Structure (SMILES) | composite z-score [1] | composite z-score [2] | z-score [3] | z-score [4] | z-score [5] | z-score [6] |
| --- | --- | --- | --- | --- | --- | --- |
| COCCOC(=O)N1C(=O)[C@@]2(c3cc(C#CCNC(N)=O)ccc31)[C@H](c1ccc(O)cc1)N1[C@H](c3ccccc3)[C@H](c3ccccc3)OC(=O)[C@H]1[C@@H]2C(=O)Nc1nc2ccccc2s1 | -0.236 (inactive) | -0.132 | 0.0446 | -0.523 (inactive) | -0.373 (inactive) | -0.669 (inactive) |
| O=C1OCCC=C[C@H]2OC34C=CCN(Cc5ccccc5)C(=O)[C@H]3N(CCCCCCO)C(=O)[C@@H]4C12 (stereo partly specified) | -0.271 (inactive) | 0.8 | 0.0921 | -4.32 (inactive) | 0.249 (inactive) | 0.489 (inactive) |
| COC(=O)[C@@]1(Cc2ccccc2)[C@H]2c3cc(C(=O)N(C)C)n(Cc4c(-c5ccccc5)noc4C)c3C[C@H]2CN1C(=O)c1ccccc1 | 0.28 (inactive) | 0.12 | -1.74 | -2.59 (inactive) | 0.317 (inactive) | 0.0597 (inactive) |
| C=C(COC)C(=O)CC[C@@H](OC(=O)c1cccnc1)c1ccc(CO)o1 | 0.457 (inactive) | 0.496 | -0.469 | -4.3 (inactive) | 0.201 (inactive) | 0.679 (inactive) |
| C=CCNC(=O)[C@H]1[C@@H]2C(=O)O[C@@H](c3ccccc3)[C@@H](c3ccccc3)N2[C@@H](c2ccc(O)cc2)[C@]12C(=O)N(C(=O)OCCOC)c1ccc(C#CCCO)cc12 | 0.855 (inactive) | 0.72 | -0.353 | -3.9 (inactive) | -0.537 (inactive) | -0.532 (inactive) |
| CC(C)c1ccc(NN2C(C(O)c3ccc(N(C)C)cc3)C=CC3C(=O)N(c4ccccc4)C(=O)C32)cc1 (stereo unspecified) | -0.0313 (inactive) | 0.618 | -0.286 | -2.2 (inactive) | 0.148 (inactive) | -0.072 (inactive) |
| CC(C)CNC(=O)[C@@H]1c2ccccc2C(=O)N(Cc2cc(C(F)(F)F)cc(C(F)(F)F)c2)[C@H]1c1ccc(CO)cc1 | -0.133 (inactive) | -0.308 | -1.2 | -1.46 (inactive) | -0.236 (inactive) | 0.21 (inactive) |
| COC(=O)[C@@]1(Cc2ccc(OC)cc2)[C@H]2c3cc(C(=O)N4CCCC4)n(CCc4c[nH]c5cc(F)ccc45)c3C[C@H]2CN1C(=O)c1ccccc1 | 1.31 (inactive) | 0.687 | -1.66 | 0.828 (inactive) | 0.527 (inactive) | 0.598 (inactive) |
| CCCCCN1CC=CC23O[C@@H]4/C=C\CCC(C)OC(=O)C4[C@H]2C(=O)N(CCCCCO)[C@@H]3C1=O (stereo partly specified) | -0.263 (inactive) | 0.0185 | -1.24 | -4.05 (inactive) | -0.464 (inactive) | 0.131 (inactive) |
| C=CCNC(=O)[C@@H]1[C@H]2C(=O)O[C@H](c3ccccc3)[C@H](c3ccccc3)N2[C@H](c2ccccc2OCCO)[C@@]12C(=O)Nc1ccc(C#CC3=CCCCC3)cc12 | 1.02 (inactive) | 0.691 | -2.17 | 1.71 (inactive) | 0.0372 (inactive) | 0.464 (inactive) |
| C=C(C(=O)CC[C@H](OC(C)=O)c1ccc(OCCO)cc1)C(C)C | 0.0512 (inactive) | 0.601 | -2.57 | -3.14 (inactive) | 0.772 (inactive) | -0.0365 (inactive) |
| [N-]=[N+]=NCc1ccccc1C[C@@]1(C(=O)N2CCOCC2)N=C(c2ccc(OCCCO)cc2)O[C@@H]1c1ccccc1CN=[N+]=[N-] | 1.16 (inactive) | 0.788 | -2.36 | 0.223 (inactive) | -0.544 (inactive) | -0.629 (inactive) |
| CCCCC=C[C@@H](NC(=O)c1ccc(C(=O)OC)cc1)c1ccccc1 | 2.97 (inactive) | 0.0677 | -1.38 | -4.21 (inactive) | 0.492 (inactive) | 0.256 (inactive) |
| COCCOC(=O)N1C(=O)[C@@]2(c3cc(C#Cc4ccc(OC)cc4)ccc31)[C@H](C(=O)N1CCN(c3ncccn3)CC1)[C@H]1C(=O)O[C@H](c3ccccc3)[C@H](c3ccccc3)N1[C@@H]2c1ccc(O)cc1 | 0.0853 (inactive) | 0.481 | -1.38 | 0.261 (inactive) | -0.0134 (inactive) | -0.454 (inactive) |
| CC(C)NC(=O)[C@@H]1c2ccccc2C(=O)N(Cc2ccccc2)[C@H]1c1ccc(CO)cc1 | 0.747 (inactive) | -0.138 | -0.679 | -2.9 (inactive) | -0.0443 (inactive) | 0.0197 (inactive) |
| COC(=O)c1ccc(OC)c(/C=C\CC(OC(C)=O)c2ccccc2)c1 (stereo unspecified) | 0.322 (inactive) | 0.501 | 0.0859 | -2.35 (inactive) | 0.237 (inactive) | 0.328 (inactive) |
| [N-]=[N+]=NCc1ccccc1C[C@]1(C(=O)O)N=C(c2ccc(OCCCO)cc2)O[C@H]1c1ccccc1 | 1.06 (inactive) | 0.228 | -0.296 | -5.85 (inactive) | 0.109 (inactive) | 0.0605 (inactive) |
| CC(C)CNC(=O)[C@@]1(c2ccc([N+](=O)[O-])cc2)CC(=O)N(CC23CC4CC(CC(C4)C2)C3)[C@@H]1c1ccc(CO)cc1 | 1.1 (inactive) | 0.796 | 0.0716 | -4.17 (inactive) | -0.471 (inactive) | -0.141 (inactive) |
| COc1ccc(CCNC(=O)[C@@]2(Sc3ccc(C)cc3)CC(=O)N(Cc3ccccc3Cl)[C@@H]2c2ccc(CO)cc2I)cc1 | 0.259 (inactive) | 0.391 | -0.694 | -2.24 (inactive) | 0.351 (inactive) | 0.606 (inactive) |
| Cc1ccc(S[C@]2(C(=O)NC3CC3)CC(=O)N(Cc3ccccc3)[C@@H]2c2ccc(CO)cc2)cc1 | 0.795 (inactive) | 0.327 | -0.308 | -2.47 (inactive) | 0.0616 (inactive) | 0.0892 (inactive) |
| O=C1C2C=CC(C(O)c3cccs3)N(Nc3ccccc3F)C2C(=O)N1c1ccccc1 (stereo unspecified) | -0.238 (inactive) | 0.111 | 0.669 | -4.17 (inactive) | -0.143 (inactive) | -0.299 (inactive) |
| COCCOC(=O)N1C(=O)[C@@]2(c3cc(C#CCNC(N)=O)ccc31)[C@H](c1ccc(OCCO)cc1)N1[C@H](c3ccccc3)[C@H](c3ccccc3)OC(=O)[C@H]1[C@@H]2C(=O)N1CCc2cc(OC)c(OC)cc2C1 | -0.254 (inactive) | 0.229 | -0.605 | 1.91 (inactive) | -0.102 (inactive) | 0.15 (inactive) |
| COC(=O)[C@@]1(Cc2ccc(OC)cc2)[C@H]2c3cc(C(=O)N(C)C)n(Cc4c(OC)[nH]cc(C)c4=O)c3C[C@H]2CN1C(=O)c1ccccc1 | -0.378 (inactive) | 0.523 | -1.44 | -5.46 (inactive) | 0.324 (inactive) | -0.208 (inactive) |
| CC(C)N1C(=O)C[C@@](C(=O)NCc2ccccc2)(c2ccc([N+](=O)[O-])cc2)[C@H]1c1ccc(CO)cc1 | 0.168 (inactive) | 0.524 | -0.688 | -1.27 (inactive) | -0.293 (inactive) | -0.128 (inactive) |
| C[N+](C)(C)CCCCCCNC(=O)[C@H]1C[C@H]2C(=O)N3CCC[C@H]3C(=O)N2[C@H]1c1ccc(O)cc1 | 1.07 (inactive) | 0.276 | -1.03 | 0.0641 (inactive) | -0.428 (inactive) | -0.356 (inactive) |
| NCCCCCCNC(=O)[C@H]1C[C@H]2C(=O)NCC(=O)N2[C@H]1c1cccc(OCCO)c1 | 2.26 (inactive) | 0.814 | 0.005 | -2.07 (inactive) | 0.234 (inactive) | 0.495 (inactive) |
